CSC inhib – blocks cancer stem cells; cancer stem cell-like cells viability, luminescence; inhibition, % at 7.5 µM; 300,000 tested, 1.1% active; AID 2717; in the data active = inhibition above about 75%; inconclusive = no clear call, values can overlap the other calls; tested in HMLE shEcad cells
PP5 inh – inhibitors of human protein phosphatase 5 (PP5); P53041; purified PP5c, OMFP substrate fluorescence; inhibition, % at 6.7 µM; 320,000 tested, 0.18% active;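 active = inhibition above the campaign's mean inhibition across all tested compounds plus 3 SD, cut at about 9.5% in these data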
Calb FLC – C. albicans growth modulation with fluconazole; C. albicans CaCi-2 (fluconazole-resistant clinical isolate) + fluconazole, Alamar Blue growth, 48 h; 300,000 tested, 0.57% active; growth inhibition, % (concentration not given with the values);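 active = growth inhibition above about 58% in most replicates, limit read from the data, passing the limit was not always enough; inconclusive = exactly half the replicates above a set limit; inactive = most replicates below a set limit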;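 also: all wells also contain fluconazole at 8 µg/ml as a sub-toxic cotreatment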
ALR inh – inhibitors of human sulfhydryl oxidase ALR; purified ALR, DTT oxidation, H2O2 HRP-luminol luminescence; 290,000 tested, 3.8% active; inhibition, % (concentration not given with the values); P55789;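 active = mean replicate inhibition above about 79%, with every replicate also reaching it, limit read from the data; inconclusive = only one of the two criteria met; inactive = mean below limit and not every replicate reaching it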
PP1 counter – PP1-alpha (human) inhibition in PP5 counter-screen; purified PP1alpha, OMFP fluorescence; inhibition, % at 6.7 µM; 320,000 tested, 0.9% active; AID 2235;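 active = inhibition above the mean inhibition of all tested compounds plus 3 SD, computed separately for each screening campaign, cut at about 15% in these data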
Target sequence (P62136 whole entry, looked up): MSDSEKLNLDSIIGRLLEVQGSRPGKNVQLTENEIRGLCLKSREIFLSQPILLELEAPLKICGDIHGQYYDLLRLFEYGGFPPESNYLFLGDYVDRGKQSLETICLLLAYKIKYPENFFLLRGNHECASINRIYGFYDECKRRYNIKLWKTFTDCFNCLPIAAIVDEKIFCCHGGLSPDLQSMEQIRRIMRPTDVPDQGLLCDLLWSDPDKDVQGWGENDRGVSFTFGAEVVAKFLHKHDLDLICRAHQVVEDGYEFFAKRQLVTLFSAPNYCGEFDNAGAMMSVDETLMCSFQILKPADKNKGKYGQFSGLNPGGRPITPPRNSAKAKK
Large screens that a line does not name were inactive. A selection: hits, their analogues and other compounds. The true share with any hit is near 5.4%.

CC(=O)NC(=S)Nc1ccc(NC(=S)NC(=O)/C=C/c2ccco2)cc1	none (no result: ALR inh)
Cc1c(NC(=O)CN2c3ccccc3CC2C)c(=O)n(-c2ccccc2)n1C (stereo not drawn)	ALR inh 97
Clc1cccc(Nc2nc(-c3ccncc3)cs2)c1	CSC inhib inconclusive, PP1 counter 17
FC(F)(F)c1cccc(-c2nc3nc(Cl)c(Cl)nc3[nH]2)c1	CSC inhib 75.6
COc1ccc(Cl)cc1NC(=O)CN(C)C1CCCCC1	none
Cc1cc(N=Nc2ccc(Cl)cc2)cc(CN2CCCC2)c1O	ALR inh 99
COC(=O)c1ccc(CSc2cc(C)c3ccccc3n2)o1	none
Cc1cc(C)c(C(=O)N2CCCC(Nc3ccc(C)c(C)c3)C2)o1 (stereo not drawn)	ALR inh 99
O=C(NC(=O)N1CCN(c2cccc(Cl)c2)CC1)c1ccccc1	none
Nc1ccc2c(c1)OCCOCCOCCOCCOCCO2	ALR inh 98
COc1cccc(CN(C)CC(=O)Nc2cc3oc4ccccc4c3cc2OC)c1	none
Cn1c(C=O)c(-c2ccc3c(c2)OCCO3)c2ccccc21	none (no result: Calb FLC)
O=C(/C=C/c1ccco1)NC(=S)NNC(=O)c1ccco1	ALR inh 98
O=C(N/N=C/c1ccc[nH]1)c1ccc(COc2cccc3cccnc23)cc1	CSC inhib 100 (no result: ALR inh)
CC(C)(C)NC(=O)NC(=O)CN1CCN(c2ccc(O)cc2)CC1	ALR inh 94
Cn1c(NC(=O)Cc2cccc3ccccc23)cc(=O)n(C)c1=O	none
COc1cc(/C=C2\N=C(c3ccccc3)OC2=O)ccc1OCc1c(C)no[n+]1[O-]	none
Cc1c(NC(=O)c2ccccc2N(C)S(=O)(=O)c2ccccc2)c(=O)n(-c2ccccc2)n1C	none
COc1cccc(/C=C2\SC(=O)N(CC(=O)NCCCn3ccnc3)C2=O)c1	ALR inh 98.9
O=C(N/N=C/c1cccc2ccccc12)C(=O)N1CCCC1	none
COc1ccc(NC(=O)CSc2ccc3c(c2)OCCO3)cc1	ALR inh 98 (no result: PP5 inh, Calb FLC, PP1 counter)
CCC(=O)NC(=S)NNC(=O)c1ccccc1[N+](=O)[O-]	none
COc1ccccc1NS(=O)(=O)c1cc([N+](=O)[O-])ccc1N/N=C/c1c(C)[nH]c2ccccc12	none (no result: ALR inh)
Cc1ccc(NC(=O)CSc2nccn2Cc2ccco2)cc1	ALR inh 89
CCOC(=O)c1c(NC(C)=O)sc2c(OC)c(Br)ccc12	none
CC1(c2nnc(-c3ccccc3)o2)CC(c2cccnc2)=NO1 (stereo not drawn)	none
NC(=O)C1CCN(c2nc(-c3ccc(F)cc3)cs2)CC1	none (no result: Calb FLC)
O=C(O)/C=C/c1ccc(S(=O)(=O)Nc2ccc(OCc3ccccc3)cc2)cc1	none
CCc1ccc(NC(=O)C(=S)NC2CCCCC2)cc1	none (no result: CSC inhib)
CCc1ccc(Nc2n[n+](-c3ccccc3)c(-c3ccc(SC)cc3)s2)cc1	none
CCCOP(=O)(OCCC)C1(Nc2ccc(C)cc2)CCCCC1	ALR inh 93.3
Cc1ccc2c(c1)c1c3n2CCN(C(=O)CN2CCN(C)CC2)C3CCC1 (stereo not drawn)	ALR inh 91
Cn1c(Cc2ccccc2)nnc1SCC(=O)c1ccc(Br)s1	ALR inh 83
O=C(NC(=S)N1CCN(c2ccccc2)CC1)c1c(F)cccc1F	ALR inh 99
CCOc1ccc(Br)cc1C1=CC(=O)C[C@H](c2ccc(OC)cc2)C1	CSC inhib 82.0 (no result: Calb FLC)
O=C(Nc1cccc(-c2cn3ccccc3n2)c1)c1ccccc1	ALR inh 95
C=C(C(=O)Oc1ccccc1C(C)(C)C)c1ccccc1	CSC inhib 103.3, ALR inh inconclusive (no result: Calb FLC)
CCN(CC)c1ccc(CNc2nc3ccccc3n2CC)cc1	ALR inh 99
CN1/C(=C\C(=O)COC(=O)c2ccc(O)c(O)c2)C(C)(C)c2ccccc21	ALR inh 99
COc1cccc(CNc2ccc3c(c2)nc(C)n3C)c1OC	ALR inh 99.2
Cc1cccc(N2CCN(C(=O)c3ccc4c(c3)NC(=O)C(CSCc3ccc(F)cc3)N4)CC2C)c1 (stereo not drawn)	ALR inh 97, PP1 counter 19 (no result: CSC inhib)
CC(C)c1ccc(NC2CCCN(C(=O)c3ccc(Cn4cnnn4)cc3)C2)cc1 (stereo not drawn)	none
